Results from PubChem BioAssay AID652104 (National Center for Advancing Translational Sciences (NCATS), 2013).
Among all 410,000 compounds or so, about 7,200 (1.8%) were called active. Inconclusive results (about 7%) are left out. Only a selection was taken, and actives are over-represented in it overall. Unmarked numbers belong to inactive results. Calls follow the shape of the dose curve; as a rule, active = well fitted activation curve with a large enough effect; inconclusive = small, poorly fitted or top-dose-only effect, or another doubt; inactive = no such curve, though single readings can be large or run the other way.

Assay: qHTS of TDP-43 Inhibitors; also: nearly all actives have a fitted effect of over 50% in size; as to growth rescue (activation): % of control where 0% means no effect
Conditions: TDP-43 expressing yeast growth rescue, BacTiter-Glo, 24 h; series mostly up to 46.1 µM; growth rescue (activation): at the top concentration
In short: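 Cell-based yeast growth screen: TDP-43 expression induced in galactose, inoculum OD600=0.02 after raffinose pregrowth to mid-log. Read-out BacTiter-Glo luminescence at 24 hr, 30 deg C; inhibition of toxicity seen as signal increase.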
Potency is read from the fitted curve at half-maximal effect.

Row | Structure (SMILES) | growth rescue (activation) | Potency
1 | COc1ccc([N+](=O)[O-])cc1NC(=O)COC(=O)/C=C/c1ccco1 | 9.61% | 
2 | CN1CCN(c2ccc(CNS(=O)(=O)c3cccc(F)c3)cc2)CC1 | 7.06% | 
3 | CCOc1ccc(NC(=O)CN(Cc2ccccc2)S(=O)(=O)c2ccc(Cl)cc2)cc1 | 16.1% | 
4 | S=C(Nc1cccc(Br)c1)N1CCn2cccc2C1c1cccnc1 (configuration not stated) | 14.8% | 
5 | Cc1ccc(C(=O)Nc2c(C(=O)NC(C)(C)C)oc3ccccc23)cc1 | 14.8% | 
6 | CC(C)(C)NC(=O)NC(=O)COC(=O)Cc1ccc(Cl)cc1Cl |  | 35.5 µM (active)
7 | COc1cc(/C(=C/c2ccccc2)c2ccccc2)c2c(c1)oc1ccccc12 | -12.2% | 
8 | CCOc1cc(C2C(C(=O)Nc3ccc(OC)cc3)=C(C)Nc3nc(SC)nn32)ccc1O (configuration not stated) | 26.8% | 
9 | COc1cccc(C(O)c2nc3ccccc3n2C)c1 (configuration not stated) | -12.7% | 
10 | CCOC(=O)c1cc(NC(=O)c2ccc(F)cc2)c(=O)n2c1oc1ccccc12 | 19% | 
11 | CCCCCc1ccc(-c2ccc(OCC)cc2)nc1 |  | 12.6 µM (active)
12 | COc1ccc2c(C)c(CCC(=O)NCc3ccc(OC)c(OC)c3)c(=O)oc2c1 | 5.65% | 
13 | COc1ccc(-c2cc(-c3ccc(F)cc3)nc3c2COc2ccccc2-3)cc1 | 11.8% | 
14 | Cc1cccc(C)c1NC(=O)N1CC(C)OC(C)C1 (configuration not stated) | -20.1% | 
15 | CC(C)C12CN3CC(C(C)C)(CN(C1)C3c1ccc(OCc3ccccc3)cc1)C2=O (configuration not stated) | 15.9% | 
16 | NS(=O)(=O)c1ccc2nc(NC(=O)COc3ccccc3)sc2c1 | 24% [at 9.22 µM] | 
17 | O=C(Nc1ccc(S(=O)(=O)Nc2ncccn2)cc1)C12CC3CC(CC(C3)C1)C2 | -29.9% | 
18 | N#CCSc1nn(-c2ccc(F)cc2)c(=S)s1 |  | 15.8 µM (active)
19 | O=C(Nc1c(C(=O)N2CCN(c3ccc(F)cc3)CC2)oc2ccccc12)c1ccco1 | 0% | 
20 | CCc1ccc(NC(=O)c2nn(-c3ccc(C)cc3)c(=O)n(C)c2=O)cc1 | 19% [at 9.22 µM] | 
21 | O=C1C2C3C=CC(C3)C2C(=O)N1c1ccc(S(=O)(=O)Nc2nccs2)cc1 (configuration not stated) | -11.2% | 
22 | CC1Cc2ccccc2N1C(=O)Cn1cnc2ccccc2c1=O (configuration not stated) | -3.07% | 
23 | CCC(C)NC(=O)c1cc(Cl)ccc1OC (configuration not stated) | 4.16% | 
24 | O=C(Nc1ccccc1C(=O)O)c1ccc(N2C(=O)C3CC=CCC3C2=O)cc1 (configuration not stated) | 4.44% | 
25 | O=C(NC1Cc2ccccc2C1)c1cc(COc2cccc(C(F)(F)F)c2)on1 | 15.8% | 

Row | Structure (SMILES) | growth rescue (activation) | Potency
26 | CCOC(=O)c1ccc(-c2ccc(/C=C(\C#N)C(=O)Nc3ccc(C)cc3)o2)cc1 | 13.1% | 
27 | c1ccc(Nc2n[nH]nc2-c2ccccc2)cc1 |  | 12.6 µM (active)
28 | CN(c1ccccc1)S(=O)(=O)c1cccc(C(=O)NNC(=O)c2ccncc2)c1 | 11.6% | 
29 | CNC(=O)c1ccc(-c2nc(CN3CCc4ccccc43)c(C)o2)cc1 |  | 10 µM (active)
30 | Cc1ccccc1CNC(=O)CSc1nnc(C)c2c(C)n(-c3ccccc3)nc12 | -0.0928% | 
31 | C=CCSc1nnc(Cn2c(=O)sc3ccccc32)n1C | 9.94% | 
32 | CC1CCCCN1Cc1c(O)ccc2c(=O)c(-c3cccc(Cl)c3)c(C(F)(F)F)oc12 (configuration not stated) | -6.15% | 
33 | O=C(OCC(=O)N1CCOCC1)c1ccc2ccccc2c1 | 17.2% | 
34 | CCN1CCN(c2ncnc3c2cnn3-c2ccc(C)c(C)c2)CC1 | -11.6% | 
35 | CC(=O)Nc1cccc(-c2ccnc3c2CC(C)(C(=O)NCc2ccccc2)O3)c1 (configuration not stated) | 18.4% | 
36 | COc1ccccc1NC(=O)c1cc(C2CC2)nc2c1c(C)nn2-c1ccc(C)cc1 | 0% [at 9.22 µM] | 
37 | CC(N=Cc1nc(-c2ccccc2)oc1O)c1ccccc1 (configuration not stated) |  | 12.6 µM (active)
38 | COc1ccc(NC(=O)N2CCCC(c3nc(-c4ccc(F)cc4)no3)C2)cc1 (configuration not stated) | -8.68% | 
39 | O=C(c1cnn(-c2ccc(F)cc2)c1-n1cccc1)N1CCN(c2ccc(F)cc2)CC1 |  | 25.1 µM (active)
40 | Cc1ccc(SCC(=O)Nc2ccc3oc(-c4ccccc4C)nc3c2)cc1 | 17.9% | 
41 | O=C(Nc1c2c(nn1-c1ccc(F)cc1)CS(=O)C2)C12CC3CC(CC(C3)C1)C2 (configuration not stated) | 11.8% | 
42 | NS(=O)(=O)c1ccc(NC(=O)COc2ccc(S(=O)(=O)NC3CCCCC3)cc2)cc1 | 7.49% | 
43 | CCOc1ccc(C(=O)NC2CCN(CC(=O)NCc3cccs3)CC2)cc1 | -6.15% | 
44 | CCOc1ccc(CNCc2c(C(=O)O)c(C)n(Cc3cccc(OC)c3)c2C)cc1OC | 20.8% | 
45 | Cc1nc2cc(C(F)(F)F)ccc2n1CCNc1nc(-c2cc(Cl)c(N)c(Cl)c2)cs1 |  | 22.4 µM (active)
46 | Cc1cn(C)c(CC(=O)NCc2ccc(Cl)cc2)c1C(=O)O | 15.2% | 
47 | CCCCCC(=O)Nc1ccc(-c2cn3cccnc3n2)cc1 | -7.99% | 
48 | NC(=O)Nc1ccc(C(=O)OCC(=O)NC2CCCc3ccccc32)cc1 (configuration not stated) | 16.9% | 
49 | CCc1nnc(SCc2nc(-c3cccc(C)c3)oc2C)c2cc3sc(C)cc3n12 | 9.11% | 
50 | CCOC(=O)C1CCCN(C(=O)c2ccc(-n3ccc4ccccc43)s2)C1 (configuration not stated) | 9.38% | 

Row | Structure (SMILES) | growth rescue (activation) | Potency
51 | CCCCNc1c(-c2ccc(OC)c(Sc3ccc(OC)cc3)c2)nc2ccc(Cl)cn12 |  | 17.8 µM (active)
52 | COc1ccc(OCCCn2c(C3CC(=O)N(c4ccc(F)cc4)C3)nc3ccccc32)cc1 (configuration not stated) | 28.2% | 
53 | Fc1ccc2nc(Nc3nc4c(s3)CCCC4)sc2c1 |  | 2.24 µM (active)
54 | Cc1ccccc1C(=O)Nc1nnc(S(=O)(=O)N(C)c2ccc(Cl)cc2)s1 | 5.15% | 
55 | CCN(CC)S(=O)(=O)c1nnc(NC(=O)COc2ccccc2Cl)s1 | 22.7% | 
56 | Cc1cccc(CC(=O)Nc2cccc(-c3cn4cccnc4n3)c2)c1 | 1.61% | 
57 | CC1CC2=C(CC1/C=N/NC(N)=S)C(C)(C)CCC2 (configuration not stated) |  | 22.4 µM (active)
58 | Cc1cc(C)cc(-n2ccnc2SCC(=O)Nc2nc3ccccc3s2)c1 | 5.14% | 
59 | CC1=C(C(=O)Nc2ccccc2Cl)C(c2cccs2)n2ncnc2N1 (configuration not stated) | -9.1% | 
60 | COc1ccc(C)cc1Nc1n[n+](-c2ccccc2)c(-c2cccc(Cl)c2Cl)s1 |  | 35.5 µM (active)
61 | CC(/C=C/c1ccco1)=N/NC(=O)C1COc2ccccc2O1 (configuration not stated) | 16.4% | 
62 | CC(C)CC(=O)NC(=S)NNC(=O)c1cccc([N+](=O)[O-])c1 | -4.92% [at 9.22 µM] | 
63 | CCCCC(=O)OC1=CN(Cc2ccccc2)S(=O)(=O)c2ccccc21 | 1.17% | 
64 | O=C(O)c1[nH]c2ccccc2c1C(c1cccc(O)c1)c1c(C(=O)O)[nH]c2ccccc12 | 5.7% | 
65 | Cc1cc(Cl)ccc1NC(=O)Cc1ccc(NC(=O)N2CCCCc3ccccc32)cc1 | 0% | 
66 | CCn1c(=O)c(=O)n(CC)c2cc(N3CCCCC3)c(NC(=O)c3cccc(F)c3)cc21 | -6.82% | 
67 | Cc1cc2nc(-c3ccc(F)cc3)c(Cc3ccsc3)n2c(C)c1Br | 13.7% | 
68 | Cc1ccc(-c2noc(-c3nnn(-c4cccc(C(F)(F)F)c4)c3N)n2)cc1 | 13.2% | 
69 | Cc1ccc(Cl)cc1N1CCN(S(=O)(=O)c2cc3[nH]c(=O)c(=O)[nH]c3cc2C)CC1 | 4.73% | 
70 | COc1cc(CNCCSc2nnnn2C)ccc1OCc1c(F)cccc1Cl | 3.55% | 
71 | O=C(NNC1CC(=O)N(c2cccc(Cl)c2)C1=O)c1cccnc1 (configuration not stated) | -2.69% | 
72 | O=[N+]([O-])c1ccc(CN2CC(N3CCC(c4ccccc4)CC3)CS2(=O)=O)cc1 (configuration not stated) |  | 25.1 µM (active)
73 | C=CCOc1ccc(/C=C2/C(=O)ON=C2C)cc1OCC |  | 12.6 µM (active)
74 | CCOc1ccc(NC(=O)CCC(=O)N2CC(C)Oc3ccc(C)cc32)cc1 (configuration not stated) | 11.9% | 
75 | CCCN(CCC)CCCNC(=O)Cn1cc2c(n1)-c1c(oc(C(=O)N3CCCC3)c1C)CC2 | 16.9% | 

Row | Structure (SMILES) | growth rescue (activation) | Potency
76 | Cc1ccc(-c2nc(Cn3c(=O)cc(-c4ccccc4)c4c(C)nn(C)c43)c(C)o2)cc1 | 11.8% | 
77 | Cc1c(NS(=O)(=O)c2ccc(Cl)cc2)c(=O)n(-c2ccccc2)n1C | 10.6% | 
78 | Cc1ccc(Cl)cc1N1CCN(C(=O)CN2C(=O)COc3ccc(S(=O)(=O)N4CCOCC4)cc32)CC1 | 16.2% | 
79 | Cc1ccc(-n2c(=O)c3cccnc3n2CC(=O)NCc2ccc(F)cc2)cc1C |  | 12.6 µM (active)
80 | COc1ccc([C@H]2CC(=O)C=C(c3ccc(CO)cc3)C2)cc1 |  | inactive
81 | COc1ccc(N)c(C)c1 | 28% | 
82 | COc1ccc(-c2noc(CSc3nnc(-c4ccccc4)n3-c3ccc(F)cc3)n2)c(OC)c1 | 14.2% | 
83 | COc1ccc(Cn2ccnc2SCC(=O)NCc2ccco2)cc1 | 0% | 
84 | Nc1[nH]c(C(=O)c2ccccc2)c(-c2ccncc2)c1C(=O)NCc1cccc2ccccc12 | 12.8% | 
85 | Cc1nc2ccc(S(=O)(=O)NC(C(=O)NCc3ccccc3Cl)C(C)C)cc2s1 (configuration not stated) | 23.9% | 
86 | CCOc1ccc(CCNC(=O)c2ccc3c(c2)sc2nc(-c4ccc(F)cc4)cn23)cc1OCC | 19.4% | 
87 | CC1=NNC(=O)C1CCC(=O)N/N=C\c1cccc(Cl)c1 (configuration not stated) | -7.49% | 
88 | CCc1ccc(NC(=O)CCS(=O)(=O)c2cc3c(cc2Cl)NC(=O)CO3)cc1 | 5.16% | 
89 | COc1ccc(Cl)cc1NC(=O)COC(=O)C(CC(C)C)N1C(=O)C2CC=CCC2C1=O (configuration not stated) | 4.31% | 
90 | CCOC(=O)c1ccc(N2C(=O)CC(N(C)Cc3ccccc3)C2=O)cc1 (configuration not stated) |  | 2.82 µM (active)
91 | CCOc1ccc(Nc2ncnc3scc(-c4ccc(OC)cc4)c23)cc1 | -16.3% | 
92 | CCn1c(=O)cc(OCC(=O)Nc2cc(Cl)c(OC)cc2OC)c2ccccc21 | 8.79% | 
93 | O=C1C2C3C=CC(C4CC34)C2C(=O)N1c1nccs1 (configuration not stated) | 21.6% | 
94 | COc1cccc(CNCc2c(C(=O)O)n(Cc3ccc(C)cc3)c3cc(C)ccc23)c1OC | -5.18% | 
95 | CC1CCN(c2oc(-c3ccccc3F)nc2C#N)CC1 |  | 15.8 µM (active)
96 | CCCCNC(=O)c1ccc(-n2c(=S)[nH]c3ccccc3c2=O)cc1 | 5.1% | 
97 | COc1ccc(-c2cn3nc(N4CCCC(C(=O)NCCCOC(C)C)C4)sc3n2)cc1 (configuration not stated) | 21.4% | 
